Bioassay records deposited in PubChem by National Center for Advancing Translational Sciences (NCATS).
HP1b chromo inh: inhibitors of HP1-beta chromodomain binding to methylated histone tails; P83916; AlphaScreen HP1-beta / biotin-H3K9me3 peptide binding; Potency, µM (top dose mostly 114 µM), for the others: top-dose activity change, negative = inhibition, most hits filed as inhibitors; actives 0.56% (n = 390,000); AID 540317; further: potency means the concentration at half of the fitted maximal effect; nearly all actives have a fitted effect of over 70% in size
Target sequence (P83916 whole entry, looked up): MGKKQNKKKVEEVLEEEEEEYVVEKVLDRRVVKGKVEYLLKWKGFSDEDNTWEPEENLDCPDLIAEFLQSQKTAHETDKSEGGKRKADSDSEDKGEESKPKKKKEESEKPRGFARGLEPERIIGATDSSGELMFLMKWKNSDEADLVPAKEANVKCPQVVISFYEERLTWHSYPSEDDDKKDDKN
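HP1-beta protein (50 nM final) preincubated 30 min at room temperature with biotinylated H3(1-18)K9me3 peptide (50 nM) in PBS pH 7.4, 0.01% Tween-20, then compound added for 30 min. AlphaScreen streptavidin donor/nickel chelate acceptor beads (10 ug/mL final), 30 min dark, luminescence read.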
BAZ2B block: BAZ2B (human) inhibition; Potency, µM (highest dose often 114 µM), for inactives: at the highest dose activity change, negative = inhibition, most hits filed as inhibitors; actives 4.4% (n = 360,000); AlphaScreen BAZ2B-H3K14Ac peptide displacement; Q9UIF8; further: potency means the concentration at half of the fitted maximal effect; on the % scale 0 is the no-effect control and ±100 the full control effect; nearly all actives have a fitted effect of over 60% in size
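Complex of BAZ2B and biotin-H3K14Ac (50 nM apiece) forms over 30 min at RT, then faces library compounds up to 110 uM for another 30 min; AlphaScreen beads added, 20 min dark incubation, luminescence read.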
G9a block: blocks human histone lysine methyltransferase G9a. Q96KQ7. actives 8.8% (n = 350,000). Potency, µM (doses to about 102 µM), for inactives: at the top dose activity, negative = inhibition, hits mostly inhibitors. G9a H3K9 monomethylation, AlphaScreen, 2 h; further: potency means the concentration at half of the fitted maximal effect; on the % scale 0 is the no-effect control and ±100 the full control effect; nearly all actives have a fitted effect of over 75% in size
Target sequence (Q96KQ7 913-1193 limits assumed): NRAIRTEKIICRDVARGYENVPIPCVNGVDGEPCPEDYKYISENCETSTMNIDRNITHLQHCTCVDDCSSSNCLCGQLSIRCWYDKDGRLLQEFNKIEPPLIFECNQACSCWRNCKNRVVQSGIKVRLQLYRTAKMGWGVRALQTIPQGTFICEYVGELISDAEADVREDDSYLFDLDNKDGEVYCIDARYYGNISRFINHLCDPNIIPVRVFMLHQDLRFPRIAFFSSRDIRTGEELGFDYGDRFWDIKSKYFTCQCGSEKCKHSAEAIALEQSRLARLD
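Enzyme 20 nM + cpd, 15 min RT; add b-H3K9 pep 500 nM / SAM 20 uM; 2 h RT; anti-H3K9me1 Ab 0.5 ug/mL + SA donor / anti-rabbit acceptor beads 20 ug/mL each, 10 min; AlphaScreen read.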
CtBP-E1A inh: CtBP/E1A binding inhibition | AlphaScreen GST-E1A/His-CtBP binding, 1536-well; hits give low values | activity change, % (test concentration not listed) | actives 0.49% (n = 340,000) | AID 651724; in the data active means activity change below about -65%; inconclusive means mostly about -30% to -63%; further: on the % scale 0 is the no-effect control and ±100 the full control effect
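In 5 uL wells, 23 nL compound meets equimolar GST-E1A and His-CtBP (5X stock 125 nM each) for 2 h, 37 °C. Beads (5X, 50 ug/mL) then 1 h, 37 °C, dark.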
Six1-Eya2 inh: inhibitors of human Six1/Eya2 interaction. Q15475+O00167. AlphaScreen GST-Six1/His-Eya2 binding, biochemical; hits give low values. activity change, % (concentration not given with the values). actives 0.56% (n = 360,000); in the data active means activity change below about -65%; inconclusive means mostly about -30% to -63%; further: on the % scale 0 is the no-effect control and ±100 the full control effect
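Six1/Eya2 binding was read as AlphaScreen signal after compounds were pinned into GST-Six1 plus His-tagged Eya2 (5X stock 250/500 nM) in pH 8.0 Tris/NaCl/TCEP buffer, beads added, then incubated 1 h, 37 C, dark.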
JMJD2A Tudor: inhibitors of human JMJD2A Tudor domain | O75164 | AlphaScreen JMJD2A-Tudor / H3K4me3 peptide binding | AID 504339 | actives 4.4% (n = 390,000) | Potency, µM (doses to about 114 µM), inactives show at the top dose activity change, negative = inhibition, actives largely listed as inhibitors; further: potency means the concentration at half of the fitted maximal effect; on the % scale 0 is the no-effect control and ±100 the full control effect; nearly all actives have a fitted effect of over 50% in size
* hit, by the source's call; [ ] = remark or other dose. This is a sample that favours compounds with a hit; in the whole collection about 10% have one here. Unless noted, the call rests on the fitted dose curve; in most records, active means well fitted inhibition curve with a large enough effect; inconclusive means small, poorly fitted or top-dose-only effect; inactive means no such curve, though single readings can be large or run the other way.

For COc1ccc(-c2cc(-c3cc(OC)ccc3O)[nH]n2)cc1 the results were HP1b chromo inh inconclusive, BAZ2B block inconclusive, G9a block -6.9%[59 µM], CtBP-E1A inh -21.9, Six1-Eya2 inh inconclusive and JMJD2A Tudor 28.2µM*.
For CCN(CC)S(=O)(=O)c1cc(C(=O)Nc2cc(S(=O)(=O)N3CCOCC3)ccc2N2CCN(C)CC2)ccc1C the results were HP1b chromo inh 8.1%, Six1-Eya2 inh -6.0 and JMJD2A Tudor -27.4%.
COc1cc(-c2nc3ccc4ccccc4c3c3c2CCC3)cc(OC)c1O was read as HP1b chromo inh inconclusive, BAZ2B block inconclusive, G9a block 79.4µM*, CtBP-E1A inh 9.1, Six1-Eya2 inh -28.7 and JMJD2A Tudor inconclusive.
For c1ccc(C(c2c[nH]c3ccccc23)c2c[nH]c3ccccc23)nc1 the results were HP1b chromo inh -28.2%, BAZ2B block 44.7µM*, G9a block inconclusive, CtBP-E1A inh -13.4, Six1-Eya2 inh -18.6 and JMJD2A Tudor 79.4µM*.
For Oc1cccc(/C=N/n2c(C3CCCCC3)n[nH]c2=S)c1 the results were HP1b chromo inh -20.1%, BAZ2B block -24.3%, G9a block 2µM*, CtBP-E1A inh -6.3, Six1-Eya2 inh -8.3 and JMJD2A Tudor 31.6µM*.
`CC(C(=O)N(C)C1CCS(=O)(=O)C1)N1C(=O)/C(=C/c2ccco2)SC1=S` (centres undefined) gave HP1b chromo inh inconclusive, BAZ2B block 56.2µM*, G9a block 44.7µM*, CtBP-E1A inh -15.2, Six1-Eya2 inh -14.6 and JMJD2A Tudor 50.1µM*.
O=C(CN1C2=NCCCN2c2ccccc21)c1ccc(Br)s1 was read as HP1b chromo inh 9.4%, BAZ2B block -33.7%, G9a block 50.1µM*, CtBP-E1A inh -2.8, Six1-Eya2 inh 1.0 and JMJD2A Tudor -18.5%.
`Cc1ccc2c(c1)S(=O)(=O)N(C)C(c1ccccc1)=C2` gave HP1b chromo inh 112.8%, CtBP-E1A inh 7.4, Six1-Eya2 inh 11.9 and JMJD2A Tudor 34.0%.
`Cc1cc(-c2cc(C)c(N)cc2C)c(C)cc1N` gave HP1b chromo inh inconclusive, CtBP-E1A inh -17.4, Six1-Eya2 inh -7.3 and JMJD2A Tudor inconclusive.
Screening CNc1cc(-c2cccc(N(C)C)c2)ncn1 returned CtBP-E1A inh -16.4 and Six1-Eya2 inh 4.5.
Cc1cccc(C(=O)Nc2cccc(C(=O)OCc3cc(=O)n4c5c(sc4n3)CCCC5)c2)c1 was read as HP1b chromo inh 36.0%, BAZ2B block -11.0%, G9a block 12.9%[59 µM] and JMJD2A Tudor -8.9%.
Screening COc1cc(-c2n[nH]c(=S)n2-c2cccc(C(F)(F)F)c2)cc(OC)c1OC returned HP1b chromo inh 13.0%, BAZ2B block 4.8%, G9a block inconclusive, CtBP-E1A inh 6.5, Six1-Eya2 inh 3.6 and JMJD2A Tudor 89.1µM*.
COc1ccc(/C=C/C(=O)N2CCC(c3nc4ccccc4o3)CC2)cc1 was read as HP1b chromo inh 10.0%, BAZ2B block -28.4%, G9a block -7.3%[59 µM] and JMJD2A Tudor -26.5%.
`O=C(CSc1ncn(-c2ccccc2)n1)Nc1ccc(Br)cn1` gave HP1b chromo inh 35.8%, BAZ2B block -26.0%, G9a block 3.16µM*, CtBP-E1A inh 0.0, Six1-Eya2 inh 16.6 and JMJD2A Tudor 10.5%.
Screening C/C(=N/NC(=O)CNC(=O)c1cccnc1)c1cccc([N+](=O)[O-])c1 returned HP1b chromo inh 27.8%, BAZ2B block -16.3%, G9a block 66.5%[59 µM], CtBP-E1A inh 15.9, Six1-Eya2 inh 4.7 and JMJD2A Tudor -9.1%.
`CC12CCC(C(=O)NCCCn3ccnc3)(OC1=O)C2(C)C` (centres undefined) gave HP1b chromo inh -4.1%, BAZ2B block -2.5%, G9a block 15.8µM*, CtBP-E1A inh 23.3, Six1-Eya2 inh 3.3 and JMJD2A Tudor -26.0%[11.4 µM].
O=C(c1ccc2c(c1)OCCO2)N(Cc1cccnc1)c1nc2c(F)cccc2s1 was read as HP1b chromo inh 15.5%[57 µM], BAZ2B block -22.9%, G9a block -34.8%[59 µM] and JMJD2A Tudor -30.2%.
For CCc1ccccc1NC(=O)c1noc2c1CC(C(C)(C)C)CC2 (centres undefined) the results were HP1b chromo inh 89.6%, BAZ2B block 39.6%, G9a block 32.6%[59 µM] and JMJD2A Tudor 38.2%.
CC(C)(C)OC(=O)Cc1nnc(-c2cc3ccccc3[nH]2)o1 was read as JMJD2A Tudor -1.4%.
COCCn1c(=O)c(-c2ccc(OC)cc2)nc2cnc(Oc3ccc(OC)cc3)nc21 was read as G9a block 10.3%[12.7 µM].
Cc1[nH]n(-c2ccccc2)c(=O)c1S(=O)(=O)c1ccccc1 was read as HP1b chromo inh 33.0%, BAZ2B block 42.1%, G9a block 44.7µM*, CtBP-E1A inh -26.6, Six1-Eya2 inh -13.6 and JMJD2A Tudor -27.3%.
For CC(=O)C1=C(C)NC(SCC(N)=O)=C(C#N)C1c1ccco1 (centres undefined) the results were HP1b chromo inh 33.1%, BAZ2B block inconclusive, G9a block inconclusive, CtBP-E1A inh -28.7, Six1-Eya2 inh 2.0 and JMJD2A Tudor -15.2%.
Screening O=C(Nc1ccc(CN2CCOCC2)cc1)c1ccc(-c2ccc(Cl)cc2Cl)o1 returned HP1b chromo inh 2.9%, BAZ2B block inconclusive, G9a block 39.8µM*, CtBP-E1A inh -4.7, Six1-Eya2 inh -12.8 and JMJD2A Tudor -27.1%.
For CCN1CCN(c2ccc(S(=O)(=O)N3CCCCC3)cc2NC(=O)/C=C/c2ccc(F)cc2)CC1 the results were HP1b chromo inh -2.1%, BAZ2B block -29.2%, G9a block 1.26µM*, CtBP-E1A inh -0.5, Six1-Eya2 inh -6.0 and JMJD2A Tudor -20.7%.
`CC(C)NC(=O)C1CCN(Cc2cccc(OCc3ccccc3)c2)CC1` gave CtBP-E1A inh -19.3 and Six1-Eya2 inh 8.5.
For O=C(CSc1ncn(-c2ccccc2)n1)Nc1ccc2c(c1)OCO2 the results were HP1b chromo inh 12.1%, BAZ2B block -1.0%, G9a block inconclusive, CtBP-E1A inh 0.6, Six1-Eya2 inh -1.1 and JMJD2A Tudor 89.1µM*.
For COc1ccc(C(=O)OCC(=O)NC2CC2)cc1S(=O)(=O)N(C)Cc1ccccc1 the results were HP1b chromo inh 36.3%, BAZ2B block -2.1%, G9a block 50.1µM*, CtBP-E1A inh 5.3, Six1-Eya2 inh 5.6 and JMJD2A Tudor -4.1%.
